In all, about 5,500 compounds went through this assay and about 2,000 (36%) were called active. About 18% were inconclusive and are not listed. This is one part of the list. Values without a mark were called inactive. No stated cut-off is given here; in the data, active means normalized growth mostly below about 0.91 (no sharp cut-off); inconclusive means no clear call, values can overlap the other calls; inactive means mostly above about 0.92.
Experiment: chemical genetic growth profiling, strain panel (AID 1159580);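 further: tested at 20 µM; growth read once vehicle control cultures reached saturation at 30 °C; 1 = growth at the plate median or of vehicle wells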
Conditions: growth OD
[1] = S. cerevisiae deletion strains, locus YGR078C, strain PAC10, stronger effect = lower value
[2] = S. cerevisiae deletion strains, locus YMR263W, strain SAP30, stronger effect = lower value
[3] = S. cerevisiae deletion strains, locus YMR307W, strain GAS1, stronger effect = lower value
[4] = S. cerevisiae deletion strains, locus YNL322C, strain KRE1, stronger effect = lower value
[5] = S. cerevisiae deletion strains, locus YPL241C, strain CIN2, stronger effect = lower value
[6] = S. cerevisiae deletion strains, locus YDL101C, strain DUN1, stronger effect = lower value
[7] = S. cerevisiae deletion strains, locus YHR030C, strain SLT2, stronger effect = lower value

`CCCc1c(-c2ccc(O)cc2)nn(-c2ccc(O)cc2)c1-c1ccc(O)cc1` gave a normalized growth (S. cerevisiae deletion strains, locus YAL040C, strain CLN3, stronger effect = lower value) of 0.985, a normalized growth (S. cerevisiae deletion strains, locus YCL061C, strain MRC1 (second series), stronger effect = lower value) of 0.999 and a normalized growth (S. cerevisiae deletion strains, locus YDR363W, strain ESC2, stronger effect = lower value) of 0.994. For the same compound, the normalized growth (S. cerevisiae deletion strains, locus YER002W, strain NOP16, stronger effect = lower value) was 1, the normalized growth [1] was 1 and the normalized growth [2] was 0.995. For the same compound, the normalized growth [3] was 1.01, the normalized growth (S. cerevisiae deletion strains, locus YNL175C, strain NOP13, stronger effect = lower value) was 1.02 and the normalized growth (S. cerevisiae deletion strains, locus YNL197C, strain WHI3, stronger effect = lower value) was 1.01. For the same compound, the normalized growth (S. cerevisiae deletion strains, locus YNL224C, strain SQS1, stronger effect = lower value) was 1, the normalized growth [4] was 0.988 and the normalized growth (S. cerevisiae deletion strains, locus YOR083W, strain WHI5 (second series), stronger effect = lower value) was 0.948. It also gave a normalized growth [5] of 0.991.
In the case of `O=C1CCc2cccc3cccc1c23`, the normalized growth (S. cerevisiae deletion strains, locus YAL013W, strain DEP1, stronger effect = lower value) is reported as 0.963, the normalized growth (S. cerevisiae deletion strains, locus YBR229C, strain ROT2, stronger effect = lower value) is reported as 0.984 and the normalized growth [6] is reported as 0.932. For the same compound, the normalized growth (S. cerevisiae deletion strains, locus YDR150W, strain NUM1, stronger effect = lower value) was 0.966, the normalized growth (S. cerevisiae deletion strains, locus YEL061C, strain CIN8, stronger effect = lower value) was 0.954 and the normalized growth [1] was 0.962. The normalized growth [7] was 0.769, the normalized growth (S. cerevisiae deletion strains, locus YHR087W, strain rtc3, stronger effect = lower value) was 1.01 and the normalized growth (S. cerevisiae deletion strains, locus YJL187C, strain SWE1, stronger effect = lower value) was 0.981. The normalized growth (S. cerevisiae deletion strains, locus YJR043C, strain POL32, stronger effect = lower value) was 0.988, the normalized growth (S. cerevisiae deletion strains, locus YJR075W, strain HOC1, stronger effect = lower value) was 0.997 and the normalized growth (S. cerevisiae deletion strains, locus YLR039C, strain RIC1, stronger effect = lower value) was 0.679 (active). The normalized growth (S. cerevisiae deletion strains, locus YLR058C, strain SHM2 (second series), stronger effect = lower value) was 0.982, the normalized growth (S. cerevisiae deletion strains, locus YLR085C, strain ARP6, stronger effect = lower value) was 0.764 (active) and the normalized growth (S. cerevisiae deletion strains, locus YLR262C, strain YPT6, stronger effect = lower value) was 0.672 (active). The normalized growth (S. cerevisiae deletion strains, locus YML094W, strain GIM5, stronger effect = lower value) was 0.921, the normalized growth (S. cerevisiae deletion strains, locus YMR219W, strain ESC1, stronger effect = lower value) was 0.988 and the normalized growth [2] was 0.969. For the same compound, the normalized growth [3] was 1.03, the normalized growth (S. cerevisiae deletion strains, locus YNL153C, strain GIM3, stronger effect = lower value) was 0.934 and the normalized growth (S. cerevisiae deletion strains, locus YNL298W, strain CLA4 (second series), stronger effect = lower value) was 0.906. The normalized growth [4] was 0.957, the normalized growth (S. cerevisiae deletion strains, locus YNR030W, strain Alg12, stronger effect = lower value) was 0.927 and the normalized growth (S. cerevisiae deletion strains, locus YPL055C, strain LGE1, stronger effect = lower value) was 1. For the same compound, the normalized growth [5] was 0.933, the normalized growth (S. cerevisiae deletion strains, locus YPR135W, strain CTF4, stronger effect = lower value) was 0.713 and the normalized growth (S. cerevisiae strains, strain wild type, stronger effect = lower value) was 0.949.
Work on `Cc1cccc(N=NC(C(=O)C(F)(F)F)=C(O)c2cccs2)c1` yielded a normalized growth (S. cerevisiae deletion strains, locus YAR019C, strain CDC15, stronger effect = lower value) of 0.995, a normalized growth (S. cerevisiae deletion strains, locus YBL105C, strain PKC1, stronger effect = lower value) of 0.985 and a normalized growth (S. cerevisiae deletion strains, locus YBR135W, strain CKS1, stronger effect = lower value) of 0.987. For the same compound, the normalized growth (S. cerevisiae deletion strains, locus YBR136W, strain MEC1, stronger effect = lower value) was 0.993, the normalized growth (S. cerevisiae deletion strains, locus YBR160W, strain CDC28, stronger effect = lower value) was 0.996 and the normalized growth (S. cerevisiae deletion strains, locus YDL017W, strain CDC7, stronger effect = lower value) was 0.986. The normalized growth (S. cerevisiae deletion strains, locus YDL028C, strain MPS1, stronger effect = lower value) was 0.996, the normalized growth [6] was 0.988 and the normalized growth (S. cerevisiae deletion strains, locus YDL108W, strain KIN28, stronger effect = lower value) was 0.984. The normalized growth (S. cerevisiae deletion strains, locus YDL132W, strain cdc53, stronger effect = lower value) was 0.978, the normalized growth (S. cerevisiae deletion strains, locus YDL214C, strain PRR2, stronger effect = lower value) was 0.975 and the normalized growth (S. cerevisiae deletion strains, locus YDR052C, strain DBF4, stronger effect = lower value) was 0.99. The normalized growth (S. cerevisiae deletion strains, locus YDR054C, strain cdc34, stronger effect = lower value) was 0.976, the normalized growth (S. cerevisiae deletion strains, locus YDR226W, strain ADK1, stronger effect = lower value) was 0.992 and the normalized growth (S. cerevisiae deletion strains, locus YDR477W, strain SNF1, stronger effect = lower value) was 0.975. For the same compound, the normalized growth (S. cerevisiae deletion strains, locus YER123W, strain YCK3, stronger effect = lower value) was 0.979, the normalized growth (S. cerevisiae deletion strains, locus YER133W, strain GLC7, stronger effect = lower value) was 0.975 and the normalized growth (S. cerevisiae deletion strains, locus YFL009W, strain cdc4, stronger effect = lower value) was 0.988. The normalized growth (S. cerevisiae deletion strains, locus YFL029C, strain CAK1, stronger effect = lower value) was 0.993, the normalized growth (S. cerevisiae deletion strains, locus YFR003C, strain YPI1, stronger effect = lower value) was 0.99 and the normalized growth (S. cerevisiae deletion strains, locus YFR019W, strain FAB1, stronger effect = lower value) was 0.992. The normalized growth (S. cerevisiae deletion strains, locus YFR028C, strain CDC14, stronger effect = lower value) was 0.983, the normalized growth (S. cerevisiae deletion strains, locus YGR040W, strain KSS1, stronger effect = lower value) was 0.974 and the normalized growth (S. cerevisiae deletion strains, locus YGR052W, strain FMP48, stronger effect = lower value) was 0.927. The normalized growth (S. cerevisiae deletion strains, locus YGR092W, strain DBF2, stronger effect = lower value) was 0.946, the normalized growth [7] was 0.876 and the normalized growth (S. cerevisiae deletion strains, locus YHR079C, strain IRE1, stronger effect = lower value) was 0.749. For the same compound, the normalized growth (S. cerevisiae deletion strains, locus YHR082C, strain KSP1, stronger effect = lower value) was 1.07, the normalized growth (S. cerevisiae deletion strains, locus YHR205W, strain SCH9, stronger effect = lower value) was 0.985 and the normalized growth (S. cerevisiae deletion strains, locus YIL147C, strain SLN1, stronger effect = lower value) was 0.988. For the same compound, the normalized growth (S. cerevisiae deletion strains, locus YJL095W, strain BCK1, stronger effect = lower value) was 0.787, the normalized growth (S. cerevisiae deletion strains, locus YJL128C, strain PBS2, stronger effect = lower value) was 0.944 and the normalized growth (S. cerevisiae deletion strains, locus YJL157C, strain FAR1, stronger effect = lower value) was 0.989. For the same compound, the normalized growth (S. cerevisiae deletion strains, locus YJR016C, strain ILV3, stronger effect = lower value) was 0.984, the normalized growth (S. cerevisiae deletion strains, locus YJR066W, strain TOR1 (second series), stronger effect = lower value) was 0.988 and the normalized growth (S. cerevisiae deletion strains, locus YJR066W, strain TOR1, stronger effect = lower value) was 1.07. For the same compound, the normalized growth (S. cerevisiae deletion strains, locus YKL048C, strain ELM1, stronger effect = lower value) was 0.976, the normalized growth (S. cerevisiae deletion strains, locus YKL067W, strain YNK1, stronger effect = lower value) was 0.976 and the normalized growth (S. cerevisiae deletion strains, locus YKL101W, strain HSL1, stronger effect = lower value) was 0.951. The normalized growth (S. cerevisiae deletion strains, locus YKL193C, strain SDS22, stronger effect = lower value) was 0.991, the normalized growth (S. cerevisiae deletion strains, locus YKL203C, strain TOR2, stronger effect = lower value) was 1.06 and the normalized growth (S. cerevisiae deletion strains, locus YLR113W, strain HOG1, stronger effect = lower value) was 0.713 (active). The normalized growth (S. cerevisiae deletion strains, locus YLR133W, strain CKI1, stronger effect = lower value) was 0.983, the normalized growth (S. cerevisiae deletion strains, locus YLR403W, strain SFP1, stronger effect = lower value) was 0.979 and the normalized growth (S. cerevisiae deletion strains, locus YML070W, strain DAK1, stronger effect = lower value) was 0.973. For the same compound, the normalized growth (S. cerevisiae deletion strains, locus YMR001C, strain CDC5, stronger effect = lower value) was 0.979, the normalized growth (S. cerevisiae deletion strains, locus YMR205C, strain PFK2 (second series), stronger effect = lower value) was 0.984 and the normalized growth (S. cerevisiae deletion strains, locus YMR277W, strain FCP1, stronger effect = lower value) was 0.989. It also gave a normalized growth (S. cerevisiae deletion strains, locus YNL006W, strain LST8, stronger effect = lower value) of 0.988, a normalized growth (S. cerevisiae deletion strains, locus YNL020C, strain ARK1, stronger effect = lower value) of 0.979 and a normalized growth (S. cerevisiae deletion strains, locus YNL161W, strain CBK1, stronger effect = lower value) of 0.99. For the same compound, the normalized growth (S. cerevisiae deletion strains, locus YNL183C, strain NPR1, stronger effect = lower value) was 0.842, the normalized growth (S. cerevisiae deletion strains, locus YNL207W, strain RIO2, stronger effect = lower value) was 0.986 and the normalized growth (S. cerevisiae deletion strains, locus YNL222W, strain SSU72, stronger effect = lower value) was 0.987. For the same compound, the normalized growth (S. cerevisiae deletion strains, locus YNL307C, strain MCK1 (second series), stronger effect = lower value) was 0.984, the normalized growth (S. cerevisiae deletion strains, locus YOL078W, strain AVO1, stronger effect = lower value) was 0.988 and the normalized growth (S. cerevisiae deletion strains, locus YOL136C, strain PFK27, stronger effect = lower value) was 0.989. For the same compound, the normalized growth (S. cerevisiae deletion strains, locus YOR061W, strain CKA2, stronger effect = lower value) was 0.983, the normalized growth (S. cerevisiae deletion strains, locus YOR119C, strain RIO1, stronger effect = lower value) was 0.999 and the normalized growth (S. cerevisiae deletion strains, locus YOR231W, strain MKK1, stronger effect = lower value) was 0.797. It also gave a normalized growth (S. cerevisiae deletion strains, locus YOR329C, strain SCD5, stronger effect = lower value) of 0.984, a normalized growth (S. cerevisiae deletion strains, locus YPL031C, strain PHO85, stronger effect = lower value) of 0.953 and a normalized growth (S. cerevisiae deletion strains, locus YPL153C, strain RAD53, stronger effect = lower value) of 0.948. The normalized growth (S. cerevisiae deletion strains, locus YPL204W, strain HRR25, stronger effect = lower value) was 0.97, the normalized growth (S. cerevisiae deletion strains, locus YPL209C, strain IPL1, stronger effect = lower value) was 0.99 and the normalized growth (S. cerevisiae deletion strains, locus YPL256C, strain CLN2, stronger effect = lower value) was 0.777 (active). For the same compound, the normalized growth (S. cerevisiae deletion strains, locus YPR025C, strain CCL1, stronger effect = lower value) was 0.985, the normalized growth (S. cerevisiae deletion strains, locus YPR106W, strain ISR1, stronger effect = lower value) was 0.98 and the normalized growth (S. cerevisiae deletion strains, locus YPR111W, strain DBF20, stronger effect = lower value) was 0.972. The normalized growth (S. cerevisiae deletion strains, strain NNK1, stronger effect = lower value) was 0.995 and the normalized growth (S. cerevisiae deletion strains, strain TSCII, stronger effect = lower value) was 0.988.
